This note sets out measurements from PubChem BioAssay AID2563 (Broad Institute, 2010).

Molecules are shown by their SMILES. In all, about 290,000 compounds went through this assay and about 800 (0.28%) were called active.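 How the source made its calls: active means fall in fluorescence gain of 50% or more versus controls, with final raw signal at or below 3038400; inconclusive means same 50% fall but final raw signal above 3038400; inactive means fall in fluorescence gain under 50%.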 The sample as a whole holds a higher share of actives than the screen did.

The target in the assay is CAAX prenyl protease 2 (Saccharomyces cerevisiae (strain ATCC 204508 / S288c)) (UniProt Q03530). The experiment in a line: blockers of Rce1 CaaX peptide cleavage – biochemical, fluorescence, cell-free homogeneous, primary screen (AID 2563). The conditions noted are these: yeast membranes, quenched prenylated peptide cleavage fluorescence.
Chain of CAAX prenyl protease 2 (Saccharomyces cerevisiae (strain ATCC 204508 / S288c)) (Q03530 whole entry, looked up): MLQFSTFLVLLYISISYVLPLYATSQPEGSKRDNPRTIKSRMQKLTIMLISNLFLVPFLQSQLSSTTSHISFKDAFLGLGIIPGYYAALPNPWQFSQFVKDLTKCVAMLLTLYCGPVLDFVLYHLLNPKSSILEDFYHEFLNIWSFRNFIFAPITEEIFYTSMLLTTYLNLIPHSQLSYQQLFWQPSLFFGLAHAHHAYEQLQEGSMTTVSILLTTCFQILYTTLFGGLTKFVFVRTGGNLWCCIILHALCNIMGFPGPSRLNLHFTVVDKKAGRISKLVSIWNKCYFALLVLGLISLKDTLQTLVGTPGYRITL
For the compound `CC(=O)C12CC(C)=C(C)CC1CC1C3CCC4=CC(=O)CCC4(C)C3CCC12C` (configuration not stated), the compound was classed as inactive.
With `CSc1nsc(NC(=O)Nc2ccccc2)n1` the entry was “inactive”; with `CCN(Cc1ccccc1)C(=O)Cc1ccc(OC)c(S(=O)(=O)N2CCOCC2)c1`, “inactive”; with `O=C(COc1coc(CN2CCN(c3ccccc3)CC2)cc1=O)Nc1ccccc1F`, “inactive”.
Under `COCCCN(C(=O)CSCc1ccc(C)cc1)c1c(N)n(Cc2ccccc2)c(=O)[nH]c1=O` stands “inactive”; under `COc1ccc(N2CCN(S(=O)(=O)c3cc4c5c(c3)C(C)C(=O)N5CCC4)CC2)cc1` (configuration not stated), “inactive”; under `O=C(Nc1ncccc1O)c1ccc(S(=O)(=O)N2CCCCCC2)cc1`, “inactive”.
Under `COc1cc(C2C(C(=O)c3cccs3)=C(O)C(=O)N2CCN2CCOCC2)ccc1OCCC(C)C` (configuration not stated) stands “inactive”; under `Cc1ccc2nc(SCC(=O)N3CC(C)OC(C)C3)nc(=O)n2c1` (configuration not stated), “inactive”.
On to `Cc1cccc(C)c1NC(=O)CNC(=O)c1c(C)nn(-c2ccccc2)c1C`, for which the call was inactive.
Turning to `CCc1noc(C)c1C(=O)N1CCCSC1=Nc1ccccc1OC`, the result was inactive.
With `CCCCn1c(N)c(N(CC(C)C)C(=O)C2CSC3(C)CCC(=O)N23)c(=O)[nH]c1=O` (configuration not stated), the outcome was inactive.
On to `COc1ccc(CNC(=O)COC(=O)CCS(=O)(=O)c2ccc(C)cc2)cc1OC`, for which the call was inactive.
Take `Cc1c(NC(=O)C(C)Oc2cccc(Cl)c2)c(=O)n(-c2ccccc2)n1C` (configuration not stated): the compound was classed as inactive.
With `O=C(NC1CCCCC1)c1ccc(-c2ccc(Cl)cc2)o1`, the result was inactive.
With `CCOc1ccc(C(C)=O)cc1COC(=O)CNC(=O)c1cccs1` the entry was “inactive”.
For the compound `O=C(COc1coc(CN2CCN(c3ccccc3F)CC2)cc1=O)N1CCc2ccccc21`, the compound was called inactive.
Under `O=c1[nH]c(/C=C/c2cccc(Br)c2)nc2ccccc12` stands “inactive”.
Under `COc1ccc(NC(=O)CN(C)C(=O)c2ccc(COc3ccccc3)o2)cc1` stands “inactive”; under `Cc1ccc(S(=O)(=O)N2CCOCC2)cc1C(=O)Nc1ccccc1N1CCCC1`, “inactive”.
`COc1ccc([C@@H]2[C@@H]3C(=O)N(C(C)(C)C)C(=O)[C@@H]3[C@]3(Cc4ccccc4)C(=O)N(c4cccc(Br)c4)C(=O)N23)cc1`: the result was inactive.
For `CCOC(=O)c1c(C)c(C(=O)NCCc2ccc(S(N)(=O)=O)cc2)c(C)n1CC`, the compound was classed as inactive.
As for `CCCNC(=O)c1c(N)n(-c2ccc(S(N)(=O)=O)cc2)c2nc3ccccc3nc12`, the outcome was active.
With `Cc1noc(C)c1C(=O)NCCc1ccc(S(N)(=O)=O)cc1` the entry was “inactive”; with `CN(C)C(CNC(=O)c1cccc(S(=O)(=O)Nc2ccc(Br)cc2)c1)c1ccco1` (configuration not stated), “inactive”.
On to `COc1ccc(N2CC(C(=O)NCCN3C(=O)S/C(=C\c4cccnc4)C3=O)CC2=O)c(OC)c1` (configuration not stated), for which the outcome was inactive.
Regarding `CC1(C)C/C(=N/Nc2ccc([N+](=O)[O-])cc2[N+](=O)[O-])C(C)(C)O1`, the outcome was inactive.
With `COc1ccc(C(CNC(=O)c2ccc(NS(=O)(=O)c3ccc(F)c(C)c3)cc2)N(C)C)cc1` (configuration not stated), the compound was classed as inactive.
With `CCOC(=O)c1cnc2nc(SCc3ccccc3Cl)[nH]n2c1=O` the entry was “inactive”.
Under `CCOC(=O)c1cc(C(C)C)sc1NC(=O)COC(=O)c1nccnc1N` stands “inactive”; under `Cc1nc2ccccc2c(=O)n1-c1ccc(NS(=O)(=O)c2ccc(F)cc2F)cc1`, “inactive”.
Take `O=C(CNC(=O)c1ccccc1Br)NCCSc1ccc(Br)cc1`: the call was inactive.
With `COc1ccc(-c2oc3ncnc(NCCCO)c3c2-c2ccc(OC)cc2)cc1` the entry was “inactive”; with `N=c1c2c(-c3ccccc3)c(-c3ccccc3)oc2ncn1Cc1ccco1`, “inactive”.
Regarding `COc1ccc(-c2oc3ncn(Cc4ccco4)c(=N)c3c2-c2ccc(OC)cc2)cc1`, the compound was called active.
With `CCCCn1c(N)c(N(CCOC)C(=O)COc2c(C)cccc2C)c(=O)[nH]c1=O` the entry was “inactive”; with `CCCCOCCCNC(=O)c1ccccc1OCC`, “inactive”; with `COc1ccc(CCNC(=O)c2ccccc2OCc2ccccc2)cc1`, “inactive”.
`CCCOc1ccccc1C(=O)NCCCC(=O)O`: the outcome was active.
Regarding `O=C(Nc1ccc2nc3n(c(=O)c2c1)CCCC3)c1ccc(Cl)nc1`, the call was inactive.
Under `O=C(Nc1ccc(S(=O)(=O)N2CCCCC2)cc1)C1CCN(C(=O)c2ccc(F)cc2)CC1` stands “inactive”; under `CC1(C)CC(N(Cc2ccccc2)C(=O)Cc2ccccc2)CCO1` (configuration not stated), “inactive”; under `O=C(O)CCC(=O)N(Cc1cccs1)Cc1cccs1`, “inactive”.
In the case of `CC(=O)N(Cc1cccs1)C1CCOC(C)(C)C1` (configuration not stated), the compound was called active.
`COc1ccccc1CNC(=O)CSc1nc(=O)n(Cc2ccncc2)c2c1CCC2`: the compound was called inactive.
As to `Cc1ccccc1C(=O)NCC(c1ccco1)N1CCc2ccccc21` (configuration not stated), the call was inactive.
Under `O=C(NCCS(=O)(=O)N1CCN(c2ccc(F)cc2)CC1)c1ccc2c(c1)OCO2` stands “inactive”; under `N#CCCN(C(=O)COC(=O)c1ccc(S(=O)(=O)N2CCCCCC2)cc1)c1ccccc1`, “inactive”.
With `Cc1ccccc1OCC(=O)Nc1ccc2c(c1)ncn2C` the entry was “inactive”.
With `COc1cc(NC(=O)CSC(=S)N2CCCC2)c(OC)cc1Cl` the entry was “inactive”; with `CN(C)c1ccc(/C=N/NC(=O)c2ccc(Cn3cc(Br)cn3)o2)cc1`, “inactive”.
`O=C(O)c1ccc(/C=N/NC(=O)c2ccc(Br)cc2)cc1`: the call was inactive.
With `CN(C)c1ccc(/C=N/NC(=O)C(O)c2ccc(Br)cc2)cc1` (configuration not stated) the entry was “active”.
Regarding `COc1ccc(S(=O)(=O)N2CCCCC2)cc1NC(=O)c1cc([N+](=O)[O-])ccc1N1CCOCC1`, the compound was called inactive.
Regarding `CC1(c2ccc(Cl)cc2Cl)NC(=O)N(CC(=O)Nc2cccnc2Cl)C1=O` (configuration not stated), the call was inactive.
Under `COc1ccc(C(CNC(=O)c2cccc(S(=O)(=O)Nc3ccccc3Cl)c2)N2CCOCC2)cc1` (configuration not stated) stands “inactive”; under `O=C(CCC1CCCCC1)Nc1cc(C(F)(F)F)ccc1N1CCOCC1`, “inactive”; under `O=C(CN1CCOCC1)Nc1cccc([N+](=O)[O-])c1`, “inactive”.
Under `Cc1ccc(S(=O)(=O)CC(=O)Nc2sc(C)c(C)c2C(N)=O)cc1` stands “inactive”; under `COc1cccc(OCC(=O)Nc2ccccc2C(N)=O)c1`, “inactive”.
On to `CCn1c(=N)n(CC(=O)c2cccc(OC)c2)c2ccccc21`, for which the call was inactive.
In the case of `Cc1ccc(OCc2nc3ccccc3n2C)cc1`, the compound was called inactive.
Under `CCCCCCCCCCOC(=O)Cn1c(COc2ccc(C)cc2)[n+](C)c2ccccc21` stands “active”.
Turning to `CCCCOC(=O)Cn1c(=N)n(CCN(CC)CC)c2ccccc21`, the result was inactive.
With `CCCCCCCCCCOC(=O)Cn1c(COc2cccc(OC)c2)[n+](C)c2ccccc21` the entry was “active”; with `Cc1ccc(CC(=O)N(C)CC(=O)N(CC(C)C)c2c(N)n(CC(C)C)c(=O)[nH]c2=O)cc1C`, “inactive”; with `Cc1ccc(Cc2nnc(SCC(=O)Nc3ccccc3C)[nH]c2=O)cc1`, “inactive”.
With `CC(=O)NC(Cc1c[nH]c2ccccc12)C(=O)NCCc1ccccc1` (configuration not stated) the entry was “inactive”; with `CC(=O)NC(Cc1c[nH]c2ccccc12)C(=O)O` (configuration not stated), “active”.
With `Cc1cccc(C)c1OCC(=O)NC(Cc1c[nH]c2ccccc12)C(=O)O` (configuration not stated) the entry was “inactive”; with `COc1ccccc1CCC(=O)NNC(=O)c1ccncc1`, “inactive”.
Consider `O=C(COC(=O)CCOc1ccccc1)Nc1cc(S(=O)(=O)N2CCCCC2)ccc1Cl`, for which the compound was classed as inactive.
With `CCN(CC)c1ccc(NC(=O)c2ccc(=O)[nH]c2)cc1S(=O)(=O)Nc1ccc(OC)cc1` the entry was “inactive”; with `CCOC(=O)c1c(C)oc2cc(Sc3ccccc3)c(O)c(O)c12`, “inactive”.
`O=C1CCCC(O)=C1N=Nc1ccc(S(=O)(=O)N2CCOCC2)cc1`: the compound was called inactive.
As for `O=C1CCCC(O)=C1N=Nc1ccc2ncsc2c1`, the call was active.
Take `COc1ccc(C(=O)N(Cc2ccccc2)c2ccc(C)cc2)cc1S(=O)(=O)N1CCOCC1`: the call was inactive.
With `CC1CC(C)(C)CC2(C1)NC(=O)N(CC(=O)Nc1nccs1)C2=O` (configuration not stated) the entry was “inactive”; with `CCN(CC)S(=O)(=O)c1ccc(-c2cn3ccc(C)cc3n2)cc1`, “inactive”.
Take `COc1ccc(-c2cn3ccc(C)cc3n2)cc1`: the call was active.
For the compound `COc1ccc(-c2cn3ccsc3n2)cc1`, the outcome was inactive.
Under `Cc1ccc(NC(=O)COC(=O)CNC(=O)c2ccc(Cl)cc2Cl)cc1S(=O)(=O)N1CCOCC1` stands “inactive”; under `O=C(COc1ccc(-n2cnnn2)cc1)Nc1ccccc1Cl`, “inactive”.
On to `C=CCc1ccccc1OCC(=O)N/N=C/c1ccccc1OCC`, for which the outcome was inactive.
Under `C=CCc1cccc(/C=N/NC(=O)COc2ccc(-n3cnnn3)cc2)c1O` stands “active”; under `CC(C)CN(C(=O)Cn1c(=O)cnc2ccccc21)C1CCS(=O)(=O)C1` (configuration not stated), “inactive”.
`O=C(NCc1ccc(Cl)cc1)C(=O)NCC1CCCN1S(=O)(=O)c1cccs1` (configuration not stated): the outcome was inactive.
Under `CCCCN(C(=O)CCNC(=O)NC12CC3CC(CC(C3)C1)C2)c1c(N)n(CCCC)c(=O)[nH]c1=O` stands “inactive”.
With `CC(=O)c1ccc(NC(=O)C2CCCN2S(=O)(=O)c2cccs2)cc1` (configuration not stated), the call was inactive.
Under `COc1ccc2c(c1)O/C(=C\c1ccccc1O)C2=O` stands “inactive”; under `Cc1cc(=O)[nH]c(SCc2ccc(Cl)cc2)n1`, “inactive”; under `Cc1cc(C)nc(SCc2cn3c(C)cc(C)nc3n2)n1`, “active”.
Under `Cc1ccc2nc(SCc3cn4c(C)cc(C)nc4n3)[nH]c2c1` stands “inactive”.
Under `COc1ccc(OCc2cn3c(C)cc(C)nc3n2)cc1` stands “inactive”; under `CCc1cccc(C)c1NC(=O)COC(=O)CNC(=O)c1cccs1`, “inactive”; under `CCN(CC(=O)Nc1c(F)cccc1F)C(=O)c1ccc(S(=O)(=O)N2CCCCC2)cc1`, “inactive”.
For `Cc1ccc(S(=O)(=O)N2CCCCC2)cc1C(=O)N(C)CC(=O)Nc1cccc(F)c1`, the compound was classed as inactive.
`O=C(Nc1ccc(F)c([N+](=O)[O-])c1)C1CCCO1` (configuration not stated): the compound was classed as inactive.
With `CS(=O)(=O)Nc1cccc(C2=NN(S(=O)(=O)c3ccccc3)C(c3cccs3)C2)c1` (configuration not stated) the entry was “inactive”; with `Cc1ccc(C2CC(c3cccc(NS(C)(=O)=O)c3)=NN2S(C)(=O)=O)cc1` (configuration not stated), “inactive”; with `CS(=O)(=O)Nc1ccc(C2=NN(S(C)(=O)=O)C(c3cccs3)C2)cc1` (configuration not stated), “active”.
Under `Cc1ccc(CN2CCN(c3ccccc3Cl)CC2)o1` stands “inactive”.
